Reference: PubChem BioAssay AID504725 (Broad Institute, 2011)
Results with a measured potency or affinity are listed apart. Active and inactive are the calls of the source. No rule for the calls is given here.

Target: KSHV LANA C-terminal domain (residues 932-1162) binding to LBS DNA (UniProt O40947)
Assay: KSHV LANA DNA-binding disruption – biochemical, fluorescence polarization, cherry-picked samples, dose response (AID 504725)
Settings: MBP-C-LANA / FAM-LBS DNA fluorescence polarization, percent change from plate compound-well median; series mostly up to 35 µM

outcome, inactive:
O=C1c2ccccc2C(=O)C1c1ccccn1
COc1ccc(CC(=O)O/N=C(\N)c2ccc(OC)cc2)cc1
O=C(O)/C=C/c1ccccc1Oc1ccccc1
Cc1c(Cl)cccc1NS(=O)(=O)c1ccc2c(c1)C1C=CCC1C(c1ccc(C(=O)O)cc1)N2 (centres undefined)
CCOC(=O)[C@H]1[C@H]2COc3cc(OC)ccc3[C@@H]2N2C(=O)CN(Cc3ccc(OC)cc3)C(=O)[C@@]12C
Cn1c2ccccc2c2cnn(CC(=O)Nc3cccc(F)c3)c(=O)c21
S=c1c2c(nc3nc[nH]n13)CCC2
O=[N+]([O-])c1cccc(CSc2nc3ccccc3[nH]2)c1
CC(C)CN(C(=O)CSc1nncn1C)C1CCS(=O)(=O)C1 (centres undefined)
CCN1/C(=C2/SC(=S)N(NC(C)=O)C2=O)Sc2ccc(OC)cc21
COc1c2c(nc3occc13)C(CCC(C)(C)O)(OC)C(O)CC2 (centres undefined)
Cc1cc2c(N)cccc2nn1
COc1ccc(Br)cc1CNC(=O)CCCc1cn(C)c2ccccc12
CCOC(=O)C1=C(O)/C(=C/c2cc(C)n(-c3ccccc3)c2C)N=C1C
NC(=O)C1(N2CCCCC2)CCN(Cc2ccc(Br)cc2)CC1
O=C(NC1CCCCC1)c1cc([N+](=O)[O-])ccc1N1CCOCC1
CCOC(=O)C(C)(C)N(Cc1ccccc1C)S(=O)(=O)c1ccc(Cl)c([N+](=O)[O-])c1
NC(=S)N/N=C/c1cn(CCC(=O)O)nc1-c1cccc(Br)c1
C=CCNC(=S)N1CCN(S(=O)(=O)c2ccc(C)cc2)CC1
